In PubChem BioAssay AID1508600 (Functional Genomics Laboratory (NCATS/FGL), 2020):
In all, about 53,000 sequences went through this assay and about 3,700 (7%) were called active. This is one part of a sample in which actives are shown more often than they occur. Unmarked numbers belong to inactive results.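 The calls were made as follows: active = gene knockdowns whose robust z-score for IL-1 alpha signal is at least 2 or at most -2, so actives lie on both sides; inactive = the rest.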

test: Components of the Cytosolic LPS Sensing Pathway: Gene Identification via Genome-wide siRNA Screen; conditions: RAW264.7 macrophages, IL-1a HTRF, actives lie on both sides, screened at 100 nM (by protocol), cells primed 5 h with Pam3CSK4 first;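 also: robust z of the log signal after scaling to non-targeting control siRNA wells of the plate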
Procedure, shortened: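 Cells (RAW264.7, 1×10^4 per well) were transfected with siRNA at 100 nM and cultured 48h at 37 degrees C. Pam3CSK4 was added for 5 hours; LipidA transfection followed for 24 hour. IL-1a was then measured by HTRF.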

Sequence	z-score
GCCUUUCAUGGAUUAACCUTT against Gsdmc	-2.03 (active)
GCAGUUAACUACGUUGCAATT against Zranb2	-0.44
GGGCUAUGCAGACCUGUACTT against Cyb561	-2.45 (active)
GUUCCACAAAGACCAUCAGTT against Olfr134	0.679
GCCCAAGGAGGCAUUGAUATT against Fbxo8	-0.653
GGUGUACUUUAUCUCACGATT against Olfr6	1.1
GCAGCAAUCAGAUCAUGUATT against Platr26	-0.694
CCUGAGAUUUCCUAACAUCTT against Prr11	-0.281
GCUAGACCCAUAAUAAAACTT against Synpo2l	-0.851
CCAGCUUCCUCGUAAGUGATT against Hsf4	-1.71
GCGAUUAUUUCGCUUUGGATT against Pcdha12	-0.502
GGCCUGUAGUCAAUGGAAATT against Magi2	-0.382
GCAACACAAACACUGGCUATT against D930020B18Rik	-1.57
GGCAUUUACUUACUGUUCATT against Slc39a10	-0.331
GGGCAAAAGCUGUUACAAGTT against Ahrr	-0.0958
CGACCUACUCUACAGCAAATT against Brinp3	2.6 (active)
GCAAUGGAACUAUUAUUCATT against Cd28	2.48 (active)
GGAAGAUGCCUACUUCAGATT against 4632433K11Rik	2.5 (active)
CCUGAGGUGUUUUACAUAUTT against Med20	0.085
GGAGAUCUAUUGGAUCCAUTT against Trim12a	0.337
CCCAUUCACUCAUCACAUGTT against F630003A18Rik	-1.4

Sequence	z-score
GGACUUCAAGGAUAGUGAGTT against Osm	-1.13
GCUGAUAAACAUCAGCUACTT against Zdhhc23	4.01 (active)
GGACUGUAUGUGGAAUGGCTT against Bmyc	-0.46
GGCUCUCUGGAGAAUCAUGTT against Slc25a28	0.0751
GGAUGUGCUCUGUGAAUGCTT against Pgf	0.533
GGGUUAAACCACAUAUCCATT against Spata9	-1.06
CGGCAUUUGCUAAUGGUCGTT against Actl6a	-2.79 (active)
CCAUUCUCCUCAGAUACUCTT against Slc25a17	-1.38
GGUAUGCUAACAGAACACGTT against Nr1h4	3.15 (active)
GCAGCUAUUGAGCAUGGUGTT against Atp6v1g3	-2.16 (active)
GGACAGAUGAAGCUGCAUUTT against S100a4	-0.422
GGAAGAGGAAUAUUACCAGTT against Marveld3	-2.16 (active)
GCAACGUGGUCAUCAAUCUTT against Ndufa9	-0.743
GCAGAUAGCCCACGUCAUUTT against Nfkb2	0.881
GAAGUCGGUGGACAAGAACTT against Cebpa	0.662
GAAGAGACCUUCACAAAGUTT against Hnrnpll	-1.52
GGUGCAAGUUUUGGUGGGATT against Etfbkmt	0.35
CGUUAAAUGGCAGUACAGATT against Qk	0.388
GCCUGUUAAUAUGCUGUAATT against Gpr83	-0.0705
CCAUGAGACAAGAUUUAGATT against Olfr818	-0.751
